Measured potencies and affinities stand elsewhere. Records with an inconclusive call do not appear. Active and inactive are the calls of the source. The rule behind the calls is not given here.

The nature of this test: cytotoxicity in COV362 ovarian cancer cells, dose response, cytotoxicity control for PAX8 inhibitor project, cell-based, plate reader, dry powder, SA12 (AID 743144). The settings on record: series mostly up to 35 µM.
For `O=C(CCS(=O)(=O)c1ccccc1)Nc1nc2ccc(F)cc2s1`, the result was inactive.

For `COc1cccc(C#Cc2ccc([C@@H]3[C@@H](C#N)N(C(=O)C4CCCCC4)[C@@H]3CO)cc2)c1`, the outcome was inactive.

As for `C[C@H](CO)N1C[C@H](C)[C@@H](CN(C)S(=O)(=O)c2ccc(-c3ccccc3)cc2)OCc2cn(nn2)CCCC1=O`, the call was inactive.

Turning to `O=S(=O)(Nc1cccc2cccnc12)c1ccccc1`, the compound was classed as inactive.

In the case of `N#C[C@@H]1[C@H](c2ccc(C#CC3CCCCC3)cc2)[C@H](CO)N1S(=O)(=O)c1ccccc1`, the outcome was inactive.

Turning to `C[C@H](CO)N1C[C@H](C)[C@H](CN(C)C(=O)Nc2ccc(-c3cccs3)cc2)OCc2cnnn2CCCC1=O`, the result was inactive.

Take `COc1cccc(C#Cc2ccc([C@H]3[C@@H](CO)N(C(=O)c4ccccn4)[C@H]3C#N)cc2)c1`: the compound was classed as inactive.

In the case of `O=C(CN1C(=O)c2ccccc2S1(=O)=O)c1ccccc1Cl`, the compound was called inactive.

Turning to `COc1ccc(S(=O)(=O)N2CCCCN3[C@H](CO)[C@H](c4ccc(C#CC(C)C)cc4)[C@H]3C2)cc1`, the call was inactive.

With `CCCC#Cc1ccc([C@@H]2[C@@H](C#N)N(S(=O)(=O)c3cccc(F)c3)[C@H]2CO)cc1`, the result was inactive.

On to `COc1ccccc1C#Cc1ccc([C@@H]2[C@@H](C#N)N(C(=O)C3CCCCC3)[C@H]2CO)cc1`, for which the result was inactive.

For `O=C(C[C@H]1CC[C@H]2[C@@H](COC[C@@H](O)CN2S(=O)(=O)c2cccc(Cl)c2)O1)Nc1ccc(-c2ccccc2)cc1`, the compound was called inactive.

As for `C[C@H](CO)N1C[C@H](C)[C@@H](CN(C)Cc2ccc(C(F)(F)F)cc2)OCCCC[C@H](C)Oc2ccc(NS(=O)(=O)c3ccc(F)cc3)cc2C1=O`, the compound was called inactive.

These data come from PubChem BioAssay AID743144 (Broad Institute, 2013).
